Source: the supplement of paper PMC11732987, “Enantioselective OTUD7B fragment discovery through chemoproteomics screening and high-throughput optimisation” (Communications Chemistry, 2025)
Values without a mark were called inactive.

Tests used:
Test in all cases: log2 ratio of Biotin-Ahx-Ub-VS probe labelling (fragment/DMSO); higher = less target engagement (more negative = stronger competition), active = hit call of the paper (q ≤ 0.05, log2 ratio ≤ -1)
Conditions in all cases: compound concentration: 200 uM; treatment time: 3 h
OTUD6B = biological target: T1, OTUD6B (UniProt Q8N6M0)
T1 sequence (whole entry): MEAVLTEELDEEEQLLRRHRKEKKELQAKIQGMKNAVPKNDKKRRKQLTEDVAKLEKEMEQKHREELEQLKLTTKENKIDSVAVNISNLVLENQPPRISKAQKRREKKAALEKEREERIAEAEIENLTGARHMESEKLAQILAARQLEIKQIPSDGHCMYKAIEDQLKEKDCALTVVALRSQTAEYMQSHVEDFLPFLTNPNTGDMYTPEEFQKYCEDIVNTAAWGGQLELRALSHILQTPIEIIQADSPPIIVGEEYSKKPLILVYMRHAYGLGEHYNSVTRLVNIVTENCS
How it was run: (§1)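 HEK293T lysate (495 µg per sample, in Tris/CHAPS/IGEPAL buffer with protease inhibitors) was treated in triplicate with fragment at 200 µM or with DMSO for 3 h. It was then treated with Biotin-Ahx-Ub-VS (0.5 µM final) for 1 h. Labelled DUBs were NeutrAvidin-enriched, digested with LysC and trypsin, and run by diaPASEF LC-MS/MS. Spectronaut label-free quantities were global-median-normalised. Values are average log2 ratios fragment/DMSO by unpaired t-test, using proteins with ≥2 unique peptides.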

OTUD7B = biological target: T2, OTUD7B (UniProt Q6GQQ9)
T2 sequence (whole entry): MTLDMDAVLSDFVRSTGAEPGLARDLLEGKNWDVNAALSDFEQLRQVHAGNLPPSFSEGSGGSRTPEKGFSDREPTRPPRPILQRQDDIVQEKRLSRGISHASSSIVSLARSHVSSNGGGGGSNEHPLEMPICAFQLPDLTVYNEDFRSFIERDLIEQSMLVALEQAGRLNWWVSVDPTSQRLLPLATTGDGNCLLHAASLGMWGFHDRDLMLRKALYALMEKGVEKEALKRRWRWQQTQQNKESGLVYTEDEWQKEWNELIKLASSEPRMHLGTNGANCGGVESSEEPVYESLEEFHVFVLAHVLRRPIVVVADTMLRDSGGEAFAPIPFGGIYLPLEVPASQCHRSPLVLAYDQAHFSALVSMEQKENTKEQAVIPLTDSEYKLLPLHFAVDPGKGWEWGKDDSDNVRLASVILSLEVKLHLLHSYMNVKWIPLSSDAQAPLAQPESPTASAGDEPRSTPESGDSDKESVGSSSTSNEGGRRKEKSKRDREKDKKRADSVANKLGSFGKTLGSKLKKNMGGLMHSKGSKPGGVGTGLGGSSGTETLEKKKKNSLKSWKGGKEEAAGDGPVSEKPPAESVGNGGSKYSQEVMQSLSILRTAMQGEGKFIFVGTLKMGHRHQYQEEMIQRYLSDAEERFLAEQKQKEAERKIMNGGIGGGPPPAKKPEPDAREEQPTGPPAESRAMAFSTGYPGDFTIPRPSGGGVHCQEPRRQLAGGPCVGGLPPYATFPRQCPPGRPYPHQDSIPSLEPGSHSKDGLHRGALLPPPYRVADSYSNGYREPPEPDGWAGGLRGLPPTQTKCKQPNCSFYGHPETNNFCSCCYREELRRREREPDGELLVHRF
How it was run: as §1

PRPF8 = PRPF8 (UniProt Q6P2Q9)
How it was run: as §1

PSMD7 = biological target: T3, PSMD7 (UniProt P51665)
T3 sequence (whole entry): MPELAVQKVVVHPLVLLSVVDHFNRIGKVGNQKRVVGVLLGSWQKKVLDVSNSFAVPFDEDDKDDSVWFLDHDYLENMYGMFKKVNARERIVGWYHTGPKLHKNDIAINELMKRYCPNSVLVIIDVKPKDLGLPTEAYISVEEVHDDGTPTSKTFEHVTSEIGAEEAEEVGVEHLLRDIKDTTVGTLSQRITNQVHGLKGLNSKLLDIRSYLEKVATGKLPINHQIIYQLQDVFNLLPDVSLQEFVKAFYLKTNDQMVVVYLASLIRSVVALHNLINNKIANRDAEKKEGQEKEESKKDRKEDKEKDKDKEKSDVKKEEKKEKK
How it was run: as §1

UCHL1 = UCHL1 (UniProt P09936)
UCHL1, sequence (P09936 whole entry, looked up): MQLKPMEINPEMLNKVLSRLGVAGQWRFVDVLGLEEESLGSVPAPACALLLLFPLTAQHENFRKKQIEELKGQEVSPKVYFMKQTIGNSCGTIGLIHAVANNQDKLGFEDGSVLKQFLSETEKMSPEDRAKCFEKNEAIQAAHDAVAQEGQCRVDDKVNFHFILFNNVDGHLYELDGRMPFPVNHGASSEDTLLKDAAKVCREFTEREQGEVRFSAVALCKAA
How it was run: as §1

UCHL3 = biological target: T4, UCHL3 (UniProt P15374)
T4 sequence (whole entry): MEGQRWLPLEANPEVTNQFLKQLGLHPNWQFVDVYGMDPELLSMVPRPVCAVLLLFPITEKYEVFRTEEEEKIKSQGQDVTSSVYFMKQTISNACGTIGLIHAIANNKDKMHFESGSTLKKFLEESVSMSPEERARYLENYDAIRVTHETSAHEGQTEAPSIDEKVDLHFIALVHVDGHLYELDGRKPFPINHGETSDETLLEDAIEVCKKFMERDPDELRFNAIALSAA
How it was run: as §1

UCHL5 = biological target: T5, UCHL5 (UniProt Q9Y5K5)
T5 sequence (whole entry): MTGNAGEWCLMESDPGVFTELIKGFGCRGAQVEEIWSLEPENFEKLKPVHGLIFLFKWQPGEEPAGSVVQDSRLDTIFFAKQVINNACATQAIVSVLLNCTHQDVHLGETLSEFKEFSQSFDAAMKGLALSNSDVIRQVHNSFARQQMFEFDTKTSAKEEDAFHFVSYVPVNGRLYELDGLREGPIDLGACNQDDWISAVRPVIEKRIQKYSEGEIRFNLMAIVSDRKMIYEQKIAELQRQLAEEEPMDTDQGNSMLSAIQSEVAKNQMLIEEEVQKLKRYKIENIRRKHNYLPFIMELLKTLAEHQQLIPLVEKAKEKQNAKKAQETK
How it was run: as §1

USP10 = USP10 (UniProt Q14694)
USP10, sequence (Q14694 whole entry): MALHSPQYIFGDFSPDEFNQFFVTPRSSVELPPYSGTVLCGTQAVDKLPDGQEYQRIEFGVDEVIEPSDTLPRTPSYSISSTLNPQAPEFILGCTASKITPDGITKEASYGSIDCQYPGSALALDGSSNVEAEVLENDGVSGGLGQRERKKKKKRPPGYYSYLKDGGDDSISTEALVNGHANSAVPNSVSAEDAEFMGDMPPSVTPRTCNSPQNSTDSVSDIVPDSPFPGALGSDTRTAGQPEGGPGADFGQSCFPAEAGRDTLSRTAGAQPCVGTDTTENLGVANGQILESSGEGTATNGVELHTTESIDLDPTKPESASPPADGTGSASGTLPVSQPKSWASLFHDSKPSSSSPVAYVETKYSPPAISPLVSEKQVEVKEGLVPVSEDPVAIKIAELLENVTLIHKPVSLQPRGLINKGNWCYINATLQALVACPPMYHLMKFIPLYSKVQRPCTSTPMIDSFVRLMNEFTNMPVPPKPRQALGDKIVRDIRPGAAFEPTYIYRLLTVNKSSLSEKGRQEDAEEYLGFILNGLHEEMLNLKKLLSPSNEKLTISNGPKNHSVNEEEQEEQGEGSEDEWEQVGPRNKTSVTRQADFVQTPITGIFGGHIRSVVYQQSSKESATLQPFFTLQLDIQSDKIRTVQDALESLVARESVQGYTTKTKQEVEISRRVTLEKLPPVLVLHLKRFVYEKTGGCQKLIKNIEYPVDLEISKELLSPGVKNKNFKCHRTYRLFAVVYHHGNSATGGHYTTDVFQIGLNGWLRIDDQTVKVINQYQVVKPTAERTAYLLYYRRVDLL
How it was run: as §1

USP15 = biological target: T6, USP15 (UniProt Q9Y4E8)
T6 sequence (whole entry): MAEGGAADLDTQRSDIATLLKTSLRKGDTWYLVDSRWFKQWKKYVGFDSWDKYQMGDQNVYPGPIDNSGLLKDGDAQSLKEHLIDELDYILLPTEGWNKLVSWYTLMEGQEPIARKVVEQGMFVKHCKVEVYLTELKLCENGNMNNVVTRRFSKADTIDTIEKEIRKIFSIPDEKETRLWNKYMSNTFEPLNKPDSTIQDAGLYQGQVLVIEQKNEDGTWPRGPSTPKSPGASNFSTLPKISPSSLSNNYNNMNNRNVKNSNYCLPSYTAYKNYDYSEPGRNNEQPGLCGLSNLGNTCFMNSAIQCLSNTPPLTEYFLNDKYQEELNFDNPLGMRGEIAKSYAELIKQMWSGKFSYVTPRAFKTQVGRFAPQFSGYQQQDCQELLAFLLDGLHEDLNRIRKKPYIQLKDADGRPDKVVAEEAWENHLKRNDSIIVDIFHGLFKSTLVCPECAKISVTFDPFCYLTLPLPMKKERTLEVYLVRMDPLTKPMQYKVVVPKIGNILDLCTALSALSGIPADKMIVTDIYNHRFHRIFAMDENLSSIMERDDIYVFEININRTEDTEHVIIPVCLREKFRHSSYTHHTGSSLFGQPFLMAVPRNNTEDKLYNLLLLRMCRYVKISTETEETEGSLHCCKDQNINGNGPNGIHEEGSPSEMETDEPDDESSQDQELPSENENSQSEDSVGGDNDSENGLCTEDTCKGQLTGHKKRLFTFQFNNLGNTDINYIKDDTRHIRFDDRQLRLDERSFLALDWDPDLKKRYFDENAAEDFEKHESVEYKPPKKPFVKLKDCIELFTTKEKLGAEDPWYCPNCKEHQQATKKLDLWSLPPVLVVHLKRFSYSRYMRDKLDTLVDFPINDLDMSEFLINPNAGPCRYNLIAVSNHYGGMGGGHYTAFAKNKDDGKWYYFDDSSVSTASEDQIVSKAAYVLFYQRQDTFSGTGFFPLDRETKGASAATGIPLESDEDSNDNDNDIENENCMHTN
How it was run: as §1

USP16 = USP16 (UniProt Q9Y5T5)
USP16, sequence (Q9Y5T5 whole entry, looked up): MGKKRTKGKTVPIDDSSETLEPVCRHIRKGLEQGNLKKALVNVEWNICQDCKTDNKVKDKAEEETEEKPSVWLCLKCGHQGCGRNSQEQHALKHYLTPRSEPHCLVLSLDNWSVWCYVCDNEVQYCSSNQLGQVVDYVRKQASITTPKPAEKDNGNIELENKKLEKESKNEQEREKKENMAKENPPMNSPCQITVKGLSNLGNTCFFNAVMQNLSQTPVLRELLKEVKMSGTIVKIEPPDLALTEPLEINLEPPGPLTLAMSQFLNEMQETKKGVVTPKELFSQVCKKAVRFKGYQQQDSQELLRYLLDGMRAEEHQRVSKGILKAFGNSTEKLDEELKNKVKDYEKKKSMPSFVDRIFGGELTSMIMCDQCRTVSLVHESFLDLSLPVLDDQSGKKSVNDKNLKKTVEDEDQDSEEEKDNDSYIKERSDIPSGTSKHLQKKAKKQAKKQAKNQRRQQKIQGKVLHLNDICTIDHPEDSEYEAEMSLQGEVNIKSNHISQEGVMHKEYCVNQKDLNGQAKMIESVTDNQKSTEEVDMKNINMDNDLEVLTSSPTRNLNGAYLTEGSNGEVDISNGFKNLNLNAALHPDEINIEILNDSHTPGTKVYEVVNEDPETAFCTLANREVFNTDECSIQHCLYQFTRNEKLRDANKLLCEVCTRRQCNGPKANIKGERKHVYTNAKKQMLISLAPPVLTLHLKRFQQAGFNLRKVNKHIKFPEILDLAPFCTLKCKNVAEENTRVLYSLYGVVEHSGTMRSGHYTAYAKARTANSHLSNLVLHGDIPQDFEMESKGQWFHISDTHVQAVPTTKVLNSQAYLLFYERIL
How it was run: as §1

In the case of `O=C(CCl)NCc1ccc(N2CCOCC2)c(F)c1`, the “log2 ratio of Biotin-Ahx-Ub-VS probe labelling” value (“log2 ratio” below) (OTUD6B) is reported as 0.111, the “log2 ratio” value (OTUD7B) is reported as -0.497 and the “log2 ratio” value (PRPF8) is reported as -0.0572. For the same molecule, the “log2 ratio” value (PSMD7) was 0.0258, the “log2 ratio” value (UCHL1) was -1.41 (active) and the “log2 ratio” value (UCHL3) was 0.309. For the same molecule, the “log2 ratio” value (UCHL5) was -0.0833, the “log2 ratio” value (USP10) was -0.131 and the “log2 ratio” value (USP15) was -0.0773. The “log2 ratio” value (USP16) was -0.0789.
